# Many of the other results were omitted from the sample, so the strongest signals are more common in it than they were.
# B1: SJA (Sophora japonica) (protein)
# chain: FLGLFNSGGYSSSYQIVAVEFDTYINEWDPKTRHIGIDINSINSTKTVTWGWENGEVAIVLISYKAATETLTVSLTYPSSQTSYILSAAVDLKSILPEWVRIGF
# Tests used:
# Experiment in all cases: glycan array binding signal (z-score within array); higher = stronger binding
# Settings in all cases: glycan notation: IUPAC condensed, linker removed
# [1] = target: Fuc(a1-2)Gal(b1-3)GlcNAc(b1-3)[Neu5Ac(a2-6)Gal(b1-4)GlcNAc(b1-6)]Gal(b1-4)Glc
# Procedure, shortened: (§1)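 Glycan array data were curated from 3228 arrays in the Consortium for Functional Glycomics database and kept only where the protein sequence was available. Glycan names were converted to IUPAC-condensed notation, and columns mapping to the same glycan were averaged. The binding signal is a within-array Z-score, averaged across arrays of the same protein sequence at different concentrations or buffers and across linkers. Negative Z-scores can be read as non-binding.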
# [2] = target: Fuc(a1-2)Gal(b1-3)[Fuc(a1-4)]GlcNAc(b1-2)Man(a1-3)[Fuc(a1-2)Gal(b1-3)[Fuc(a1-4)]GlcNAc(b1-2)Man(a1-6)]Man(b1-4)GlcNAc(b1-4)[Fuc(a1-6)]GlcNAc(b1-4)[Fuc(a1-6)]GlcNAc
# Procedure, shortened: as §1
# [3] = target: Fuc(a1-2)[Gal(a1-3)]Gal(b1-3)GlcNAc(b1-2)Man(a1-3)[Fuc(a1-2)[Gal(a1-3)]Gal(b1-3)GlcNAc(b1-2)Man(a1-6)]Man(b1-4)GlcNAc(b1-4)GlcNAc
# Procedure, shortened: as §1
# [4] = target: Fuc(a1-2)[Gal(a1-3)]Gal(b1-4)GlcNAc
# Procedure, shortened: as §1
# [5] = target: Fuc(a1-2)[Gal(a1-3)]Gal(b1-4)GlcNAc(b1-2)Man(a1-3)[Fuc(a1-2)[Gal(a1-3)]Gal(b1-4)GlcNAc(b1-2)Man(a1-6)]Man(b1-4)GlcNAc(b1-4)GlcNAc
# Procedure, shortened: as §1
# [6] = target: Fuc(a1-2)[Gal(a1-3)]Gal(b1-4)GlcNAc(b1-3)GalNAc
# Procedure, shortened: as §1
# [7] = target: Fuc(a1-2)[Gal(a1-3)]Gal(b1-4)[Fuc(a1-3)]GlcNAc
# Procedure, shortened: as §1
# [8] = target: Fuc(a1-2)[GalNAc(a1-3)]Gal(b1-3)GalNAc(a1-3)[Fuc(a1-2)]Gal(b1-4)GlcNAc
# Procedure, shortened: as §1
# [9] = target: Fuc(a1-2)[GalNAc(a1-3)]Gal(b1-3)GalNAc(b1-3)Gal(a1-4)Gal(b1-4)Glc
# Procedure, shortened: as §1
# [10] = target: Fuc(a1-2)[GalNAc(a1-3)]Gal(b1-4)GlcNAc(b1-3)Gal(b1-4)GlcNAc(b1-3)Gal(b1-4)GlcNAc
# Procedure, shortened: as §1
# [11] = target: Fuc(a1-2)[GalNAc(a1-3)]Gal(b1-4)GlcNAc(b1-6)GalNAc
# Procedure, shortened: as §1
# [12] = target: Fuc(a1-3)[Gal(b1-4)]GlcNAc(b1-2)Man
# Procedure, shortened: as §1
# [13] = target: Fuc(a1-3)[Gal3S(b1-4)]GlcNAc6S
# Procedure, shortened: as §1
# Gal(a1-3)Gal(b1-4)Glc = target: Gal(a1-3)Gal(b1-4)Glc
# Procedure, shortened: as §1
# Gal(a1-4)Gal(b1-4)Glc = target: Gal(a1-4)Gal(b1-4)Glc
# Procedure, shortened: as §1
# [14] = target: Gal(b1-3)GlcNAc(a1-6)Gal(b1-4)GlcNAc
# Procedure, shortened: as §1
# [15] = target: Gal(b1-3)GlcNAc(b1-2)Man(a1-3)[Gal(b1-3)GlcNAc(b1-2)Man(a1-6)]Man(b1-4)GlcNAc(b1-4)[Fuc(a1-6)]GlcNAc
# Procedure, shortened: as §1
# [16] = target: Gal(b1-4)GlcNAc(b1-2)Man(a1-3)[Gal(b1-4)GlcNAc(b1-2)Man(a1-6)][GlcNAc(b1-4)]Man(b1-4)GlcNAc(b1-4)[Fuc(a1-6)]GlcNAc
# Procedure, shortened: as §1
# [17] = target: Gal(b1-4)GlcNAc(b1-2)Man(a1-6)Man(b1-4)GlcNAc(b1-4)GlcNAc
# Procedure, shortened: as §1
# [18] = target: Gal(b1-4)GlcNAc(b1-3)Gal(b1-4)GlcNAc
# Procedure, shortened: as §1
# [19] = target: Gal(b1-4)GlcNAc(b1-3)Gal(b1-4)GlcNAc(b1-3)Gal(b1-4)GlcNAc(b1-2)Man(a1-3)[Gal(b1-4)GlcNAc(b1-3)Gal(b1-4)GlcNAc(b1-3)Gal(b1-4)GlcNAc(b1-2)Man(a1-6)]Man(b1-4)GlcNAc(b1-4)GlcNAc
# Procedure, shortened: as §1
# [20] = target: Gal(b1-4)GlcNAc(b1-3)Gal(b1-4)GlcNAc(b1-3)Gal(b1-4)GlcNAc(b1-3)Gal(b1-4)GlcNAc(b1-3)Gal(b1-4)GlcNAc(b1-2)[Gal(b1-4)GlcNAc(b1-3)Gal(b1-4)GlcNAc(b1-3)Gal(b1-4)GlcNAc(b1-3)Gal(b1-4)GlcNAc(b1-3)Gal(b1-4)GlcNAc(b1-6)]Man(a1-6)[Gal(b1-4)GlcNAc(b1-3)Gal(b1-4)GlcNAc(b1-3)Gal(b1-4)GlcNAc(b1-3)Gal(b1-4)GlcNAc(b1-3)Gal(b1-4)GlcNAc(b1-2)Man(a1-3)]Man(b1-4)GlcNAc(b1-4)[Fuc(a1-6)]GlcNAc
# Procedure, shortened: as §1
# [21] = target: Gal(b1-4)GlcNAc(b1-6)GalNAc
# Procedure, shortened: as §1
# Gal3S4S(b1-4)GlcNAc = target: Gal3S4S(b1-4)GlcNAc
# Procedure, shortened: as §1
# [22] = target: GalNAc(a1-3)GalNAc(b1-3)Gal(a1-4)Gal(b1-4)GlcNAc
# Procedure, shortened: as §1
# [23] = target: GalNAc(b1-3)Gal(a1-4)Gal(b1-4)GlcNAc
# Procedure, shortened: as §1
# GalNAc(b1-4)GlcNAc = target: GalNAc(b1-4)GlcNAc
# Procedure, shortened: as §1
# [24] = target: GalNAc(b1-4)GlcNAc(b1-2)Man
# Procedure, shortened: as §1
# [25] = target: GalNAc(b1-4)GlcNAc(b1-3)GalNAc(b1-4)GlcNAc
# Procedure, shortened: as §1
# GalNAc(b1-4)GlcNAc6S = target: GalNAc(b1-4)GlcNAc6S
# Procedure, shortened: as §1
# GlcA(b1-6)Gal = target: GlcA(b1-6)Gal
# Procedure, shortened: as §1
# [26] = target: GlcNAc(a1-4)Gal(b1-4)GalNAc
# Procedure, shortened: as §1
# [27] = target: GlcNAc(a1-4)Gal(b1-4)GlcNAc(b1-3)Gal(b1-4)GlcNAc
# Procedure, shortened: as §1
# [28] = target: GlcNAc(b1-2)Gal(b1-3)GalNAc
# Procedure, shortened: as §1
# [29] = target: GlcNAc(b1-2)[GlcNAc(b1-6)]Man(a1-6)[GlcNAc(b1-2)Man(a1-3)]Man(b1-4)GlcNAc(b1-4)GlcNAc
# Procedure, shortened: as §1
# [30] = target: GlcNAc(b1-2)[GlcNAc(b1-6)]Man(a1-6)[GlcNAc(b1-2)Man(a1-3)]Man(b1-4)GlcNAc(b1-4)[Fuc(a1-6)]GlcNAc
# Procedure, shortened: as §1
# [31] = target: GlcNAc(b1-3)Gal(b1-4)GlcNAc
# Procedure, shortened: as §1
# [32] = target: GlcNAc(b1-3)Gal(b1-4)GlcNAc(b1-6)[Gal(b1-3)]GalNAc
# Procedure, shortened: as §1
# GlcNAc(b1-4)GlcNAc = target: GlcNAc(b1-4)GlcNAc
# Procedure, shortened: as §1
# [33] = target: Neu5Ac(a2-3)Gal(b1-3)GlcNAc
# Procedure, shortened: as §1
# [34] = target: Neu5Ac(a2-3)Gal(b1-3)[GlcNAc(b1-6)]GalNAc
# Procedure, shortened: as §1
# [35] = target: Neu5Ac(a2-3)Gal(b1-4)GlcNAc
# Procedure, shortened: as §1
# [36] = target: Neu5Ac(a2-3)Gal(b1-4)GlcNAc(b1-3)Gal(b1-4)GlcNAc(b1-2)Man(a1-3)[Neu5Ac(a2-3)Gal(b1-4)GlcNAc(b1-3)Gal(b1-4)GlcNAc(b1-2)Man(a1-6)]Man(b1-4)GlcNAc(b1-4)GlcNAc
# Procedure, shortened: as §1
# [37] = target: Neu5Ac(a2-3)Gal(b1-4)GlcNAc(b1-3)Gal(b1-4)GlcNAc(b1-3)Gal(b1-4)GlcNAc(b1-2)Man(a1-3)[Neu5Ac(a2-3)Gal(b1-4)GlcNAc(b1-3)Gal(b1-4)GlcNAc(b1-3)Gal(b1-4)GlcNAc(b1-2)Man(a1-6)]GalNAc
# Procedure, shortened: as §1
# [38] = target: Neu5Ac(a2-3)Gal(b1-4)[Fuc(a1-3)]GlcNAc(b1-6)[Neu5Ac(a2-3)Gal(b1-3)]GalNAc
# Procedure, shortened: as §1
# [39] = target: Neu5Ac(a2-6)Gal(b1-4)GlcNAc
# Procedure, shortened: as §1
# [40] = target: Neu5Ac(a2-6)Gal(b1-4)GlcNAc(b1-2)Man(a1-3)[Neu5Ac(a2-3)Gal(b1-4)GlcNAc(b1-2)Man(a1-6)]Man(b1-4)GlcNAc(b1-4)GlcNAc
# Procedure, shortened: as §1
# [41] = target: Neu5Ac(a2-6)Gal(b1-4)GlcNAc(b1-3)Gal(b1-3)GlcNAc
# Procedure, shortened: as §1
# [42] = target: Neu5Ac(a2-6)GlcNAc(b1-4)GlcNAc(b1-4)GlcNAc
# Procedure, shortened: as §1
# [43] = target: Neu5Ac(a2-8)Neu5Ac(a2-3)[GalNAc(b1-4)]Gal(b1-4)Glc
# Procedure, shortened: as §1
binder,measurement,setting,value
B1,glycan array binding signal (z-score),[1],-0.155
same,glycan array binding signal (z-score),[2],-0.175
same,glycan array binding signal (z-score),[3],4.34
same,glycan array binding signal (z-score),[4],2.19
same,glycan array binding signal (z-score),[5],4.98
same,glycan array binding signal (z-score),[6],0.012
same,glycan array binding signal (z-score),[7],6.46
same,glycan array binding signal (z-score),[8],-0.406
same,glycan array binding signal (z-score),[9],-0.202
same,glycan array binding signal (z-score),[10],0.248
same,glycan array binding signal (z-score),[11],-0.199
same,glycan array binding signal (z-score),[12],-0.248
same,glycan array binding signal (z-score),[13],-0.061
same,glycan array binding signal (z-score),Gal(a1-3)Gal(b1-4)Glc,-0.143
same,glycan array binding signal (z-score),Gal(a1-4)Gal(b1-4)Glc,-0.134
same,glycan array binding signal (z-score),[14],-0.076
same,glycan array binding signal (z-score),[15],-0.007
same,glycan array binding signal (z-score),[16],-0.337
same,glycan array binding signal (z-score),[17],-0.334
same,glycan array binding signal (z-score),[18],-0.148
same,glycan array binding signal (z-score),[19],2.39
same,glycan array binding signal (z-score),[20],2.24
same,glycan array binding signal (z-score),[21],-0.118
same,glycan array binding signal (z-score),Gal3S4S(b1-4)GlcNAc,-0.23
same,glycan array binding signal (z-score),[22],-0.341
same,glycan array binding signal (z-score),[23],-0.186
same,glycan array binding signal (z-score),GalNAc(b1-4)GlcNAc,3.38
same,glycan array binding signal (z-score),[24],2.46
same,glycan array binding signal (z-score),[25],8.25
same,glycan array binding signal (z-score),GalNAc(b1-4)GlcNAc6S,3.05
same,glycan array binding signal (z-score),GlcA(b1-6)Gal,-0.111
same,glycan array binding signal (z-score),[26],-0.15
same,glycan array binding signal (z-score),[27],-0.229
same,glycan array binding signal (z-score),[28],-0.192
same,glycan array binding signal (z-score),[29],-0.255
same,glycan array binding signal (z-score),[30],-0.375
same,glycan array binding signal (z-score),[31],-0.101
same,glycan array binding signal (z-score),[32],-0.24
same,glycan array binding signal (z-score),GlcNAc(b1-4)GlcNAc,-0.142
same,glycan array binding signal (z-score),[33],-0.139
same,glycan array binding signal (z-score),[34],-0.156
same,glycan array binding signal (z-score),[35],-0.241
same,glycan array binding signal (z-score),[36],0.783
same,glycan array binding signal (z-score),[37],3.51
same,glycan array binding signal (z-score),[38],-0.056
same,glycan array binding signal (z-score),[39],-0.22
same,glycan array binding signal (z-score),[40],-0.178
same,glycan array binding signal (z-score),[41],-0.207
same,glycan array binding signal (z-score),[42],-0.288
same,glycan array binding signal (z-score),[43],-0.232
